{
  "source": "PubChem BioAssay AID1946",
  "about": "(Johns Hopkins Ion Channel Center, 2009)",
  "note": "Hit rate of the full screen: of about 2,400 compounds, about 180 (7.5%) were called active. The full list was thinned out, with actives kept by preference. A number with no mark means an inactive call.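 The calls were made as follows: active = readout below zero, meaning a drop past 3 SD under the dofetilide-free negative control mean; inactive = the rest.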",
  "data": [
    {"target": "Potassium voltage-gated channel subfamily KQT member 2 (Rattus norvegicus) (UniProt O88943)", "sequence (O88943 whole entry, looked up)": "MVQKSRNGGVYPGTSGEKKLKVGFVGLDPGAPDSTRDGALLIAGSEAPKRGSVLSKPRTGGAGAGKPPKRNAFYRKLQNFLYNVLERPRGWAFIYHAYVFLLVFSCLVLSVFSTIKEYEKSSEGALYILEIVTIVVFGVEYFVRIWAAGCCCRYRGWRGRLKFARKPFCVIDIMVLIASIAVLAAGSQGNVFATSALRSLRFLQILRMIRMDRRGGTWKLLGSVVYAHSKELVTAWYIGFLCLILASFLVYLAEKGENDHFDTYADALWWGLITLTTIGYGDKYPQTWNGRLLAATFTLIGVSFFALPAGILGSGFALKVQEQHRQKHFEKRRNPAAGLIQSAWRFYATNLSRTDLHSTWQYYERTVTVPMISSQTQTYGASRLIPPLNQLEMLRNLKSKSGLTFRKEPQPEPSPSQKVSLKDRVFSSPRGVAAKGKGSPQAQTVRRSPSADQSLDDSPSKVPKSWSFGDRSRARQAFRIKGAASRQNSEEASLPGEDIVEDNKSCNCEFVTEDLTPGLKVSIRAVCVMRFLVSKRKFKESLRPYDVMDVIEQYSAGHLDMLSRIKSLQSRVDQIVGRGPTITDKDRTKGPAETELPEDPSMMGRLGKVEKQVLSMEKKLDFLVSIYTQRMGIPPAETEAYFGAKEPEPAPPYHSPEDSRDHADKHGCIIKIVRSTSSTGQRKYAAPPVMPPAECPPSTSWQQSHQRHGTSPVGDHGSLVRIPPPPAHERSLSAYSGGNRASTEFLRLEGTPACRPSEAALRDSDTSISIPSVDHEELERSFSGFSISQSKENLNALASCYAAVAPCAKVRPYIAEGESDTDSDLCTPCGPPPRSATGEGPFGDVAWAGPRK", "assay": "KCNQ2 blockade in CHO cells – cell-based, FluxOR thallium flux, counter-screen for hERG block protector project, confirmation (AID 1946)", "settings": "FluxOR thallium flux fluorescence, at 10 µM, hits give low values, zero marks the 3-SD hit cutoff", "values": [
      {"smiles": "O=c1[nH]c(N2CCN(c3ccccc3)CC2)nc2c1CCCC2", "activity change vs negative control": "12%"},
      {"smiles": "COc1ccc(C(=O)NC2CC3CCCC(C2)N3Cc2ccccc2)cc1", "note": "(stereo unspecified)", "activity change vs negative control": "3.9%"},
      {"smiles": "COc1ccc2c(c1)O[C@@H](c1cccc(C(F)(F)F)c1)[C@H](OC(=O)NCCc1ccc(OC)c(OC)c1)C2=O", "activity change vs negative control": "20.4%"},
      {"smiles": "COc1cccc(C2C3=C(N=c4s/c(=C\\c5ccc(OCC(=O)O)cc5)c(=O)n42)c2ccccc2CC3)c1", "note": "(stereo unspecified)", "activity change vs negative control": "-16.7% (active)"},
      {"smiles": "CC1CCN(C(=S)NC(=O)c2cccs2)CC1", "activity change vs negative control": "23.7%"},
      {"smiles": "Cc1ccc(NC(=O)CN2C(=O)S/C(=C/c3ccc(-c4cc(C(=O)O)ccc4C)o3)C2=O)cc1C", "activity change vs negative control": "4.8%"},
      {"smiles": "O=C(Nn1c(O)c(C=C2N=c3ccccc3=N2)sc1=S)c1cccc(Cl)c1", "activity change vs negative control": "6.4%"},
      {"smiles": "COc1cc(/C=C/C(=O)O)ccc1OS(=O)(=O)c1cc(C)ccc1C", "activity change vs negative control": "13.1%"},
      {"smiles": "CCCOc1ccc(C(=O)NNC(=S)NC(=O)c2cccs2)cc1", "activity change vs negative control": "-12.7% (active)"},
      {"smiles": "O=C1CC(C(=O)N2CCOCC2)C2(CCCCC2)O1", "note": "(stereo unspecified)", "activity change vs negative control": "-1% (active)"},
      {"smiles": "CC(C)OC(=O)c1c(NC(=O)c2ccco2)sc2c1CCCCC2", "activity change vs negative control": "3.9%"},
      {"smiles": "O=C(Nc1ccc(-c2csc(Nc3cccc(C(F)(F)F)c3)n2)cc1)c1ccccc1", "activity change vs negative control": "-0.8% (active)"},
      {"smiles": "C=CCn1c(O)c(N=NC(=S)Nc2ccccc2F)c2cc(S(=O)(=O)N3CCOCC3)ccc21", "activity change vs negative control": "-2.3% (active)"},
      {"smiles": "Cc1[nH]c(-c2ccccn2)nc(=S)c1Cl", "activity change vs negative control": "107%"},
      {"smiles": "COc1ccc(NC(=O)CN2C(=O)S/C(=C/c3cccn3-c3ccc(C(=O)O)cc3)C2=O)cc1", "activity change vs negative control": "1%"},
      {"smiles": "Cc1cccc(Cn2c(O)c(N=NC(=S)Nc3ccccc3F)c3ccccc32)c1", "activity change vs negative control": "5.5%"},
      {"smiles": "O=C(Cn1nnc(-c2cccc(C(F)(F)F)c2)n1)N1CCCCCC1", "activity change vs negative control": "44.7%"},
      {"smiles": "COC(=O)Cn1c(=O)c(=O)n(CC(=O)OC)c2ccccc21", "activity change vs negative control": "-3.8% (active)"},
      {"smiles": "Cc1cc2ccccn2c1C(=S)NC(=O)c1ccccc1", "activity change vs negative control": "68.1%"},
      {"smiles": "CCOC(=O)/C(C)=N/NC(=O)c1cccc([N+](=O)[O-])c1", "activity change vs negative control": "36.5%"},
      {"smiles": "Cc1cc(C)c2nc(NC(=O)CN3C(=O)NC4(CCCC4)C3=O)sc2c1", "activity change vs negative control": "18.8%"},
      {"smiles": "COc1ccc(C(=O)CC(=O)C(=O)Nc2ccccc2OC)cc1", "activity change vs negative control": "19.3%"},
      {"smiles": "CCN(CC)c1ccc(NC(=S)NC(=O)c2cccs2)cc1", "activity change vs negative control": "18.4%"},
      {"smiles": "Cc1nnc(SCC(=O)Nc2nccs2)n1N", "activity change vs negative control": "10.1%"},
      {"smiles": "COc1ccc(NC(=O)N2CCN(c3ccc([N+](=O)[O-])cc3)CC2)cc1OC", "activity change vs negative control": "8.2%"},
      {"smiles": "COc1ccc(/C=C/C(=O)NC(=S)NNC(=O)c2cccs2)cc1", "activity change vs negative control": "6.5%"},
      {"smiles": "O=S(=O)(c1ccc(F)cc1)N1CCN(c2ccc(F)cc2)CC1", "activity change vs negative control": "0.8%"},
      {"smiles": "Cc1ccc(C(=O)NC(C)c2ccc(C)c(C)c2)s1", "note": "(stereo unspecified)", "activity change vs negative control": "53.7%"},
      {"smiles": "CC1Cc2ccccc2N1C(=S)NC(=O)C1(C)CC1(Cl)Cl", "note": "(stereo unspecified)", "activity change vs negative control": "59.5%"},
      {"smiles": "COC(=O)C1=C(C)NC2=C(C(=O)CCC2)C1c1ccc(-c2ccsc2C(=O)OC)o1", "note": "(stereo unspecified)", "activity change vs negative control": "75.1%"},
      {"smiles": "COc1ccc(/C=C2\\SC(=N)N(c3nccs3)C2=O)cc1OC", "activity change vs negative control": "6.8%"},
      {"smiles": "CCOc1cccc(C(=O)Nc2ccc3[nH]ncc3c2)c1", "activity change vs negative control": "15.6%"},
      {"smiles": "Cc1nnc(NC(=O)C2CCCN(S(=O)(=O)c3ccccc3C(F)(F)F)C2)s1", "note": "(stereo unspecified)", "activity change vs negative control": "19.4%"},
      {"smiles": "O=C(NC(=S)Nc1cc(C(F)(F)F)ccc1N1CCOCC1)c1ccco1", "activity change vs negative control": "11.7%"},
      {"smiles": "CCOC(=O)Cc1csc(NC(=S)NC(=O)c2ccccc2Br)n1", "activity change vs negative control": "38.6%"},
      {"smiles": "CC(NC(=O)c1ccncc1)C(C)(C)C", "note": "(stereo unspecified)", "activity change vs negative control": "32.4%"},
      {"smiles": "c1ccc(-c2csc(Nc3ccc4c(c3)OCCO4)n2)cc1", "activity change vs negative control": "1.2%"},
      {"smiles": "O=C(CCSc1ccc(Br)cc1)c1ccc(O)cc1", "activity change vs negative control": "8.7%"},
      {"smiles": "Cc1ccc(CNC(=O)c2ccc(CNc3c(N4CCCC4)c(=O)c3=O)cc2)cc1", "activity change vs negative control": "-1.7% (active)"},
      {"smiles": "COc1ccc(C(=O)NNC(=O)C(=O)Nc2ccc(C)cc2)cc1", "activity change vs negative control": "36.9%"},
      {"smiles": "Cc1ccc(Nc2cc(C)nn2-c2nc(C)cc(=O)[nH]2)cc1", "activity change vs negative control": "83.1%"},
      {"smiles": "Oc1c(Br)cc(Br)cc1C=Nc1ccc2[nH]ncc2c1", "activity change vs negative control": "54.4%"},
      {"smiles": "CCOC(=O)C1=C(N)Oc2cc(O)ccc2C1c1cccnc1", "note": "(stereo unspecified)", "activity change vs negative control": "-1.7% (active)"},
      {"smiles": "O=C(CCc1ccccc1)NC(=S)Nc1cc(C(F)(F)F)ccc1N1CCOCC1", "activity change vs negative control": "-15.9% (active)"},
      {"smiles": "COc1ccc(NC(=S)NC(=O)c2csnn2)cc1", "activity change vs negative control": "81.7%"},
      {"smiles": "CCNC(=S)Nc1nc2c(cc1C(=O)OCC)CCCC2", "activity change vs negative control": "29.4%"}
    ]}
  ]
}
